The record followed here is PubChem BioAssay (NCI).

About 83,000 compounds went through this panel and 20% of them were active in at least one assay; those are over-represented in the sample as a whole.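 Activity criterion: percent growth below 10, measured after cells in 96-well plates were exposed to a single compound concentration for 48 hours.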 Values without a mark were called inactive. The source made the active and inactive calls.

This assay concerns RXF 393 renal. Briefly: NCI-60 one-dose screen, 48 h (100 = growth as untreated, 0 = no growth, -100 = all killed). To be noted: 10 µM unless noted.
`CC(C)(C)c1ccc(Cn2cc(CSc3nc4ccccc4s3)nn2)cc1`: the growth is 103%.
As for `CCN1CCN(Cc2ccc(Cc3ncc(F)c(-c4cc(F)c5nc(C)n(C(C)C)c5c4)n3)nc2)CC1`, the figure is -28.2% (active).
For `CC(=O)NCC(=O)N1[C@@H]2CC[C@H]1c1ccc(Nc3ncc(C(F)(F)F)c(NC4CCC4)n3)cc12` the value was -12.8% [2.5 µM] (active); for `O=C(NOCCO)c1cc(CN2OCCCC2=O)c(F)c(F)c1Nc1ccc(I)cc1F`, 24.9%.
Regarding `CC(C)CC(=O)Nc1n[nH]c2c1CN(C(=O)C1CCN(C)CC1)C2(C)C`, the growth is -37.2% (active).
Take `Cc1ccc(N)cc1CN1C(=O)c2ccccc2C1=O`: the growth was 102%.
As for `COCc1c(-c2ccc(NC(=O)Nc3cc(C(F)(F)F)ccc3F)c(F)c2)c2c(N)ncnn2c1CN1CCOCC1`, the figure is -88.4% (active); as for `O=C(CNc1nc2ccccc2s1)Nc1ccc(-c2nc3ccccc3s2)cc1`, 112%.
As for `N#CC[C@H](C1CCCC1)n1cc(-c2ncnc3[nH]ccc23)cn1`, the growth is 15.9%.
As for `C=CC(=O)Nc1cc2c(Nc3ccc(F)c(Cl)c3)ncnc2cc1C#CC(C)(C)N1CCN(C)CC1`, the figure is -98.6% (active); as for `CC(=O)C1=C(C)NC(SCc2nnc(-c3ccc(C)cc3)o2)=NC1c1ccc(F)cc1` (centres undefined), 103%; as for `CNC(=O)c1ccc(Nc2ncc(C(F)(F)F)c(NCc3nccnc3N(C)S(C)(=O)=O)n2)cc1`, -51.1% (active).
As for `C/C=C/C=N/NC(=S)Nc1ccccc1`, the figure is 119%; as for `COc1cc(N2CCC(N(C)C)CC2)ccc1Nc1ncc(Cl)c(Nc2ccccc2P(C)(C)=O)n1`, -60.1% (active); as for `CN1CCN(CCCOc2cccc3nc(Nc4ccc(Cl)c(C(F)(F)F)c4)ccc23)CC1`, 14.7%.
For `C#Cc1cccc(Nc2ncnc3cc(OC)c(OCCCCCCC(=O)NO)cc23)c1` the value was -49.5% (active); for `Cc1ccc(-n2nc(C(C)(C)C)cc2NC(=O)NCc2cc(F)ccc2Oc2ccc3c(cnn3CCO)c2)cc1`, -10.3% (active).
For the molecule `Cn1ccnc1C(=O)/C=C/c1ccc(CC(=O)Nc2ccc(Br)cc2)cc1`, the growth is 21%.
With `Cc1[nH]n(C(N)=S)c(=O)c1N=Nc1ccc(S(=O)(=O)Nc2ccncn2)cc1`, the growth is 108%.
As for `Cc1[nH]c(/C=C2\C(=O)Nc3ccc(F)cc32)c(C)c1C(=O)NC[C@H](O)CN1CCOCC1`, the figure is -17.1% (active); as for `Cn1ncc(Cl)c1-c1cc(C(=O)N[C@H](CN)Cc2cccc(F)c2)sc1Cl`, -36.5% (active); as for `Cn1cc(-c2ncnc3ccc(-c4cnc(Cl)c(NS(C)(=O)=O)c4)cc23)c2ccccc21`, -26.7% (active).
As to `O=[N+]([O-])c1cc(Br)cc2c1[nH]c1ccc(Br)cc12`, the growth was 43.6%.
For `COc1ccc2c(OCc3nnc4ccc(-c5ccccc5)nn34)ccnc2c1` the value was -13.9% [2.5 µM] (active); for `CC(=O)O[C@]1(C)C[C@H](O)[C@]2(O)C=CO[C@H](O[C@@H]3O[C@H](CO)[C@@H](O)[C@H](O)[C@H]3O)[C@@H]21`, 109%; for `COc1cc2cc(NCc3ccc(F)cc3)nc(C)c2cc1OC`, 59.7%.
As for `O=C(Nc1nc2cccc(-c3ccc(CN4CCS(=O)(=O)CC4)cc3)n2n1)C1CC1`, the figure is 50.7%; as for `N#Cc1c(-c2ccc(Cl)cc2)csc1NC(=O)Nc1cccc(C(F)(F)F)c1`, 59.5%; as for `O=C(c1ccc(/C=C/c2n[nH]c3ccccc23)cc1)N1CCNCC1`, -15.4% (active).
`Cc1cnc(Nc2ccc(OCCN3CCCC3)cc2)nc1Nc1cccc(S(=O)(=O)NC(C)(C)C)c1`: the growth was -86.7% (active).
`CO[C@H]1C[C@@H]2CC[C@@H](C)[C@@](O)(O2)C(=O)C(=O)N2CCCC[C@H]2C(=O)O[C@H]([C@H](C)C[C@@H]2CC[C@@H](OCCO)[C@H](OC)C2)CC(=O)[C@H](C)/C=C(\C)[C@@H](O)[C@H](OC)C(=O)[C@H](C)C[C@H](C)\C=C/C=C/C=C/1C`: the growth is 5.21% (active).
As for `COc1cc(F)c(F)c(Nc2ccc(I)cc2F)c1NS(=O)(=O)C1(C[C@H](O)CO)CC1`, the figure is -2.17% (active).
For `Nc1ccc(S(=O)(=O)O)c2cc(S(=O)(=O)O)cc(O)c12` the value was 114%.
For `COc1cc2ncnc(Nc3ccc(F)c(Cl)c3)c2cc1NC(=O)/C=C/CN1CCCCC1`, the growth was -92.1% (active).
Consider `COc1ccc(C(=O)N2c3ccccc3Sc3ccccc32)c(F)c1`, for which the growth is -23.1% (active).
Consider `O=S1(=O)OC(c2ccc(O)c(Cl)c2)(c2ccc(O)c(Cl)c2)c2ccccc21`, for which the growth is 105%.
On to `C[C@H](NC(=O)c1c(N)nn2cccnc12)c1cc2cccc(C#Cc3cnn(C)c3)c2c(=O)n1-c1ccccc1`, for which the growth is -16% (active).
With `Cc1cc(O)cc(-c2c(-c3ccnc(-c4cccnc4)c3)cnn2C)c1`, the growth was 54.4%.
For `CN1CCN(CCOc2cc(OC3CCOCC3)c3c(Nc4c(Cl)ccc5c4OCO5)ncnc3c2)CC1` the value was 31.6%.
